This is an account of results in PubChem BioAssay.

Assay [1] can be described thus: inhibitors of TNFa-induced NFkB p65 translocation, primary screen, imaging, HUVEC, MLSMR starter and 10KST1 sets (AID 438;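 active means inhibition above 20% together with a positive visual image hit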;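 further: compound added about 3h40 before a 20 min TNFalpha stimulation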;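 on inhibition: signal is the nuclear over cytoplasmic p65 intensity ratio per well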). The following applies: HUVEC TNFa-induced p65 nuclear translocation; cell count: measured here: nuclei count (cytotoxicity indicator), at 2.08 µM; inhibition: at 2 µM, stronger effect = higher value, 0% TNFa-plus-vehicle, 100% no-TNFa wells.
Assay [2] can be described thus: reduction of polyQ htt aggregates in cells – imaging, exon1htt(103Q)mCFP cells, high-content imaging, primary screen (AID 483;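 active means visual image review flags a hit and inhibition of aggregation exceeds 20%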;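 further: compound exposure lasted 3 days before fixation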;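 on nuclei count: percent of the per-plate median nuclei count of sample wells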). The following applies: exon1htt(103Q)mCFP cell line, aggregate imaging, at 2 µM; inhibition of aggregation: stronger effect = higher value; nuclei count: measured here: cell count, toxicity.
A short description of assay [3]: endothelial E-selectin expression blockers – imaging, HUVEC, immunofluorescence, MLSMR starter and 10KST1 sets, primary screen (AID 487;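 active means visually confirmed hit in the image check and inhibition above 20%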;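 on inhibition: signal is fraction of cell area covered by stained E-selectin grains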;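 on nuclei count: 100% = median nuclei count of all wells on the same plate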). The conditions noted are these: HUVEC TNFalpha-induced E-selectin immunofluorescence imaging, at 2 µM; inhibition: stronger effect = higher value; nuclei count: measured here: cell number, toxicity.
A short description of assay [4]: Primary imaging screen for DUSP6 inhibitors that restore phospho-Erk in transfected HeLa cells, chemical complementation (AID 609;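 active means compounds giving at least 50% inhibition in the cell-based MKP-3 phosphatase rescue imaging test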;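 on inhibition: phospho-Erk level distribution per well compared with pooled transfected vehicle control wells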). The following applies: HeLa MKP-3 transfected, phospho-Erk imaging KS statistic, at 10 µM, cells stimulated with TPA for 15 min.
Assay [5] has as its target Dual specificity protein phosphatase 6 (Homo sapiens) (UniProt Q16828). The assay is described as above. The following applies: HeLa MKP-3 transfected, phospho-Erk imaging KS statistic; at 10 µM; stronger effect = higher value; cells stimulated with TPA for 15 min.
The target of assay [6] is Voltage-gated potassium channel subunit beta-2 (Rattus norvegicus) (UniProt P62483). Kind of assay: inhibitors of rat Kvbeta2 reductase activity – biochemical, NADPH fluorescence, primary screen (AID 622;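 active means fluorescence slope higher than the sample average by over 3 SD, cut at about -0.22 in these data, passing the limit was not always enough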;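 further: slope of raw intensity against log time taken from 70 to 1610 s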). The following applies: recombinant KvBeta, 4-cyanobenzaldehyde reduction, at 10 µM, stronger effect = higher value.
Chain of Voltage-gated potassium channel subunit beta-2 (Rattus norvegicus) (P62483 whole entry, looked up): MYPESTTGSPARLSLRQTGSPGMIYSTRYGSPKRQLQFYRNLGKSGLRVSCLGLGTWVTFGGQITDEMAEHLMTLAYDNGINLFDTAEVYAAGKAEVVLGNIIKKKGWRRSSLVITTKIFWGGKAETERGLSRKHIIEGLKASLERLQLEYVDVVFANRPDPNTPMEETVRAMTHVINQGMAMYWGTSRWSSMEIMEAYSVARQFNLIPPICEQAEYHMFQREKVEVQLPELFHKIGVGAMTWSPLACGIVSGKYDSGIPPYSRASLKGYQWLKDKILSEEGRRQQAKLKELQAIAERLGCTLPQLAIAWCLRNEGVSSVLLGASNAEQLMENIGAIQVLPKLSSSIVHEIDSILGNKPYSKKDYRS
The target is the same in assay [7]. Put plainly: enhancers of rat Kvbeta2 NADPH turnover – biochemical, NADPH fluorescence, primary screen (AID 623;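 active means NADPH fluorescence slope more negative than the mean of all samples by about 3 SD, 99.7% confidence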;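 further: fluorescence intensity change per second fitted from 20 to 320 s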). The following applies: Recombinant KvBeta, NADPH fluorescence decrease slope, 10 min; at 10 µM; stronger effect = lower value.
In assay [8] the target is Alpha-2C adrenergic receptor (Homo sapiens) (UniProt P18825). Put plainly: compounds altering alpha2C-coupled GIRK flux – cell-based, HEK293 alpha2C/GIRK1/2, thallium flux, primary screen (AID 624;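 active means fluorescence slope after compound addition differing from the mean of all screened samples at 99.7% confidence, in either direction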;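 further: slope of fluorescence ratio to pre-addition baseline per second over 15 to 24 s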). The conditions noted are these: thallium flux BTC fluorescence, at 10 µM, actives lie on both sides.
Chain of Alpha-2C adrenergic receptor (Homo sapiens) (P18825 whole entry, looked up): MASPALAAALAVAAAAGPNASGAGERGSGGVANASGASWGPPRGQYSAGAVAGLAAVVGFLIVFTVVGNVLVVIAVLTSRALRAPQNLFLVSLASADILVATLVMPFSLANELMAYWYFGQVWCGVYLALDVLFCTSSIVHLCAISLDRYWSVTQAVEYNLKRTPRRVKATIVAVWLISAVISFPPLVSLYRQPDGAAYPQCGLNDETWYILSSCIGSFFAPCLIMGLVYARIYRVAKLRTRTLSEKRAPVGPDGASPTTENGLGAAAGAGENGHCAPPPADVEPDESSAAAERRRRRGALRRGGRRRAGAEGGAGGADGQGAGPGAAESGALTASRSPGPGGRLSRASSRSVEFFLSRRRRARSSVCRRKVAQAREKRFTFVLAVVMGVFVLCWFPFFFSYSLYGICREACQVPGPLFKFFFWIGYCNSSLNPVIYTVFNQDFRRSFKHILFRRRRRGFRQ
The nature of assay [9]: inhibitors of larval lipid processing in zebrafish, primary screen, whole organism, PED6 fluorescence, gall bladder and intestine (AID 686;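 active means a full or partial loss of lipid-probe fluorescence in the fish gall bladder, intestine or both, judged by eye; inactive means no fluorescence loss, or compound toxic to the fish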;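 further: larvae 5 to 7 days old with five fish per well; signal comes from phospholipase A2 cleavage of quenched PED6 carried via bile; overnight exposure to compound and PED6 before scoring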). The conditions noted are these: Zebrafish larvae PED6 lipid processing, fluorescence scoring; screened at 20 µM (by protocol).
Assay [10] can be described thus: loss of swimming-algae plug formation – whole organism, Chlamydomonas reinhardtii, WT vs cilia-less mutant, absorbance, 96-well, primary screen (AID 463189).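 Further: 0% = wild type cc124 cells in DMSO and 100% = ciliumless bld1 mutant cells.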 The following applies: Chlamydomonas reinhardtii gravitaxis, OD600 absorbance, 2 days; at 10 µM; stronger effect = higher value.
Assay [11] can be described thus: blockers of RIG-like receptor reporter activation – cell-based, Sendai virus stimulus, luciferase, 10K MLSCN set, TLR/RLR signaling modifier project, primary screen (AID 602276;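 active means inhibition at or above 50% at 10 µM; inactive means inhibition below 50%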;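 further: firefly luciferase from ISG56 promoter only with Renilla not read in this screen; 0% = Sendai virus plus DMSO and 100% = medium plus DMSO without virus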). The following applies: HEK293 RL24 IRF3 luciferase reporter, at 10 µM, stronger effect = higher value.
The nature of assay [12]: TLR3 IRF3 reporter activation blockers – cell-based, poly I:C stimulus, luciferase, 10K MLSCN set, primary screen (AID 602277;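 active means inhibition of the reporter signal at or above 50%; inactive means inhibition below 50%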). The following applies: HEK293-TLR3 RL24 IRF3 luciferase reporter, at 10 µM, stronger effect = higher value. (In general: Reporter assays use an easily measured gene product as a stand-in for the process of interest.)
[13] abbreviates: measured here: cell density z-score.
[14] abbreviates: measured here: nuclear c-Myc green intensity z-score.
Where [15] appears, read: measured here: nuclear pErk red intensity z-score, stronger effect = higher value.

Values joined by “and” are separate entries in the source; they are usually repeats but may differ in a detail not shown here. Identical values can stand only once. Active and inactive are the calls of the source.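 How the source made its calls, unless noted: active means inhibition at or above 50% relative to wild type and mutant plate controls; inactive means inhibition below 50%.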

Chain of Dual specificity protein phosphatase 6 (Homo sapiens) (Q16828 whole entry, looked up): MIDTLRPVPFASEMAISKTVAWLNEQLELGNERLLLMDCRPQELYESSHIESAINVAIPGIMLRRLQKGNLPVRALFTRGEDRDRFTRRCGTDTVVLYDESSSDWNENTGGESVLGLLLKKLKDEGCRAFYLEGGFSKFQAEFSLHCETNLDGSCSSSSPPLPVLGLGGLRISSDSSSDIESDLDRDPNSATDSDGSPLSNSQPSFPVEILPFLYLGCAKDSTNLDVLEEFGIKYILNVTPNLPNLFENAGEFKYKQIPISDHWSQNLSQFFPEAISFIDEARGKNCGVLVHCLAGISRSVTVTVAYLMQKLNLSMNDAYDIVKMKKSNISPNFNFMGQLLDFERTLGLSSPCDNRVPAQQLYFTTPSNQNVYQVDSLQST

In general, inhibition refers to the relative decrease from the control value, in per cent. `CC(O)Cn1cnc2c1c(=O)n(C)c(=O)n2C` (stereo not drawn): the cell count in assay [1] was 541. Also, the inhibition was -7% (inactive) in assay [1]; -13.1% (inactive) in [3]; 15.3% (inactive) in assay [5]; 23.2% (inactive) in [10]; 12% (inactive) in assay [11]; 29.4% (inactive) in assay [12]. Also, the inhibition of aggregation in assay [2] is 11.8% (inactive). For the same compound, the nuclei count amounted to 99.1% in assay [2] and 128% in assay [3]. The z-score was 1.09 in assay [4] (setting [13]), -0.569 in assay [4] (setting [14]) and -0.416 in assay [4] (setting [15]). The fluorescence slope in assay [6] was -0.45 (inactive). For the same compound, the NADPH fluorescence slope in assay [7] is -7.7e-05 (inactive). In addition, in assay [8], the slope was 0.00504 (inactive). For the same compound, the outcome in assay [9] was inactive.

As for `CC1=C(c2ccc(Cl)cc2)[N+](=O)C(C)(C)N1[O-]`, in assay [1], the cell count worked out at 523. The inhibition was -5.6% (inactive) in assay [1]; -69.5% (inactive) in assay [3]; 6.04% (inactive) in [5]; 21.6% (inactive) in [10]; -0.683% (inactive) in assay [11]; 15.7% (inactive) in assay [12]. In addition, in assay [2], the inhibition of aggregation is 8.9% (inactive). The nuclei count in assay [2] amounted to 94.8%; in assay [3], 124%. Also, the z-score in assay [4] (setting [13]) is 0.834; in assay [4] (setting [14]) it was -1.84; in [4] (setting [15]), 0.735. Also, the fluorescence slope in assay [6] was -0.408 (inactive). In addition, the NADPH fluorescence slope in assay [7] was -7.3e-06 (inactive). Also, in [8], the slope was 0.00633 (inactive). For the same compound, the compound was called inactive in [9].

Turning to `CC(C)N=c1cc2n(-c3ccc(Cl)cc3)c3ccccc3nc-2cc1Nc1ccc(Cl)cc1`, in [1], the cell count was found to be 636. Moreover, the inhibition in assay [1] is -2.8% (inactive); in [3] it was -163% (inactive); in assay [5], -0.493% (inactive); in assay [10], 157% (active); in assay [11], -7.35% (inactive); in assay [12], 33.1% (inactive). Moreover, the inhibition of aggregation in assay [2] is -9.9% (inactive). The nuclei count in [2] worked out at 102%; in assay [3], 126%. Moreover, the z-score in [4] (setting [13]) was -0.698; in assay [4] (setting [14]) it was -0.296; in assay [4] (setting [15]), 0.758. Further, in assay [6], the fluorescence slope is -0.535 (inactive). Moreover, the NADPH fluorescence slope in assay [7] is -1.6e-05 (inactive). Moreover, in assay [8], the slope is 0.00125 (inactive). The outcome in assay [9] is “active; weak signal in gallbladder and intestine”.

Take `CCCC(=O)N(Cc1cc2ccccc2[nH]c1=O)c1ccccc1OC`: in assay [1], the cell count turned out to be 429. In addition, the inhibition was -16.8% (inactive) in [1]; -133% (inactive) in [3]; 17.7% (inactive) in assay [5]; 27.4% (inactive) in [10]; 12% (inactive) in [11]; 14.8% (inactive) in [12]. Moreover, in assay [2], the inhibition of aggregation was -1.6% (inactive). For the same compound, the nuclei count in [2] was found to be 94.8%; in [3], 166%. Also, the z-score is 1.04 in assay [4] (setting [13]), -0.344 in assay [4] (setting [14]) and -0.503 in [4] (setting [15]). In assay [6], the fluorescence slope was -0.364 (inactive). Besides, the NADPH fluorescence slope in [7] is -8.5e-06 (inactive). The slope in assay [8] is 0.00461 (inactive). In addition, the compound was called inactive in [9].

Take `O=C(CSc1nnc(-c2ccccc2)c(-c2ccccc2)n1)N1CCOCC1`: the cell count in assay [1] amounted to 611. For the same compound, the inhibition in assay [1] was -6.9% (inactive); in assay [3], -44.9% (inactive); in assay [5], -3.5% (inactive); in [10], 9.56% (inactive); in [11] it was 14.8% (inactive); in [12] it was 18% (inactive). Further, the inhibition of aggregation in [2] was 15.5% (inactive). Besides, the nuclei count in assay [2] was 96.7%; in assay [3], 134%. Besides, the values for the z-score in [4] (setting [13]), in [4] (setting [14]) and in assay [4] (setting [15]) were -0.179, -0.654 and 1.26, respectively. Also, the fluorescence slope in [6] was -0.397 (inactive). In addition, in [7], the NADPH fluorescence slope was -1.1e-05 (inactive). In [8], the slope was 0.00498 (inactive). In assay [9], the call was inactive.

`CC(=O)O[C@H]1C[C@@H]2CC[C@@H]3[C@H](CC[C@@]4(C)[C@H]3C[C@H]([N+]3(C)CCCCC3)[C@@H]4OC(C)=O)[C@@]2(C)C[C@@H]1[N+]1(C)CCCCC1`: in assay [1], the cell count turned out to be 612. In addition, the inhibition was 0.4% (inactive) in [1]; -24.6% (inactive) in assay [3]; 7.39% (inactive) in assay [5]; 0.263% (inactive) and 18.9% (inactive) in assay [10]; 21.9% (inactive) in [11]; 31.6% (inactive) in assay [12]. For the same compound, the inhibition of aggregation in assay [2] was -15.2% (inactive). In addition, the nuclei count in assay [2] is 115%; in [3] it was 114%. The figures for the z-score in assay [4] (setting [13]), in [4] (setting [14]) and in assay [4] (setting [15]) were -0.612, 0.0914 and 0.638, respectively. Further, the fluorescence slope in assay [6] is -0.45 (inactive). For the same compound, in [7], the NADPH fluorescence slope was 2.4e-05 (inactive). In [8], the slope was 0.00404 (inactive). Further, in assay [9], the outcome was inactive.

As to `CC1Cc2ccccc2N1NC(=O)c1ccc(Cl)c(S(N)(=O)=O)c1` (stereo not drawn), the cell count in assay [1] stood at 657. In addition, the inhibition in [1] was -3.7% (inactive); in assay [3], -59.9% (inactive); in assay [5] it was 21.2% (inactive); in [10] it was 18.3% (inactive); in [11], -7.5% (inactive); in assay [12] it was -10.9% (inactive). In addition, in assay [2], the inhibition of aggregation was 4.2% (inactive). Also, the nuclei count in [2] worked out at 112%; in assay [3] it was 121%. Moreover, the z-score in [4] (setting [13]) is 0.724; in assay [4] (setting [14]), -0.336; in assay [4] (setting [15]) it was -0.652. Also, the fluorescence slope in assay [6] is -0.544 (inactive). Moreover, the NADPH fluorescence slope in assay [7] is -5e-05 (inactive). The slope in assay [8] was 0.0056 (inactive). Further, the compound was called inactive in assay [9].

As for `CN(C(=O)C(Cl)Cl)c1ccc(OC(=O)c2ccco2)cc1`, the cell count in [1] turned out to be 579. The inhibition in assay [1] was -1.8% (inactive); in [3] it was -123% (inactive); in [5] it was 15.3% (inactive); in assay [10], -2.16% (inactive); in [11], 21.3% (inactive); in assay [12], 44.8% (inactive). The inhibition of aggregation in [2] was -17.3% (inactive). In addition, the nuclei count stood at 101% in [2] and 112% in [3]. Moreover, the z-score is 0.253 in assay [4] (setting [13]), -0.205 in assay [4] (setting [14]) and -0.332 in assay [4] (setting [15]). Further, the fluorescence slope in assay [6] was -0.508 (inactive). In addition, the NADPH fluorescence slope in assay [7] was -6.7e-05 (inactive). For the same compound, the slope in [8] is 0.00492 (inactive). Also, the outcome in assay [9] was inactive.

`Nc1nnc(-c2cccc(Cl)c2Cl)c(N)n1`: the cell count in [1] came to 697. Moreover, the inhibition in assay [1] is -8.4% (inactive); in [3], -39.9% (inactive); in assay [5] it was 1.48% (inactive); in assay [10], -6.28% (inactive) and 7.36% (inactive); in [11], -2.35% (inactive); in assay [12], 13.8% (inactive). The inhibition of aggregation in assay [2] was 2.2% (inactive). Besides, the nuclei count in [2] worked out at 112%; in assay [3] it was 139%. The results for the z-score in assay [4] (setting [13]), in [4] (setting [14]) and in [4] (setting [15]) were -0.0756, -0.0257 and 1.16, respectively. In addition, the fluorescence slope in [6] is -0.527 (inactive). Moreover, the NADPH fluorescence slope in assay [7] is -7.1e-06 (inactive). The slope in [8] was 0.00578 (inactive). The call in [9] was inactive.
